Assay outcomes from PubChem.
TNF death inh: inhibitors of TNF-alpha triggered necroptosis, primary screen, cell-based, Jurkat FADD-/-, single concentration; Jurkat FADD-/- TNF necroptosis rescue, ATP luminescence, 24 h; 0 = TNF only, 100 = no-TNF cells; activation (protection from cell death), % at 10 µM; actives 0.068% (n = 220,000);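 active = activation, meaning protection from cell death, of at least 50% relative to plate controls; inactive = activation below 50%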;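 note: necroptosis triggered by 40 ng/mL TNF-alpha added together with compound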
Redox H2O2 prof: compounds producing H2O2 with reducing agent – biochemical, NIH compound library profiling, artefact control for MLSCN library redox annotation, primary screen; DTT-dependent redox cycling H2O2, phenol red/HRP absorbance; 100% = 100 µM peroxide control, 0% = buffer; activation, % at 10 µM; actives 0.03% (n = 200,000); AID 878, 2007;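 active = activation of at least 50% relative to the plate's high and low controls in the primary single-dose screen; inactive = activation below 50%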;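 note: compound incubated with DTT at 0.8 mM final as the reducing agent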
PKD1 kinase inh: inhibitors of human PKD1 kinase, biochemical, fluorescence polarization; inhibition, % (no concentration beside the values); Serine/threonine-protein kinase D1 (Homo sapiens), Q15139; PKD1 kinase fluorescence polarization assay; actives 0.056% (n = 200,000); in the data active = inhibition above about 50%
Target sequence (Q15139 whole entry, looked up): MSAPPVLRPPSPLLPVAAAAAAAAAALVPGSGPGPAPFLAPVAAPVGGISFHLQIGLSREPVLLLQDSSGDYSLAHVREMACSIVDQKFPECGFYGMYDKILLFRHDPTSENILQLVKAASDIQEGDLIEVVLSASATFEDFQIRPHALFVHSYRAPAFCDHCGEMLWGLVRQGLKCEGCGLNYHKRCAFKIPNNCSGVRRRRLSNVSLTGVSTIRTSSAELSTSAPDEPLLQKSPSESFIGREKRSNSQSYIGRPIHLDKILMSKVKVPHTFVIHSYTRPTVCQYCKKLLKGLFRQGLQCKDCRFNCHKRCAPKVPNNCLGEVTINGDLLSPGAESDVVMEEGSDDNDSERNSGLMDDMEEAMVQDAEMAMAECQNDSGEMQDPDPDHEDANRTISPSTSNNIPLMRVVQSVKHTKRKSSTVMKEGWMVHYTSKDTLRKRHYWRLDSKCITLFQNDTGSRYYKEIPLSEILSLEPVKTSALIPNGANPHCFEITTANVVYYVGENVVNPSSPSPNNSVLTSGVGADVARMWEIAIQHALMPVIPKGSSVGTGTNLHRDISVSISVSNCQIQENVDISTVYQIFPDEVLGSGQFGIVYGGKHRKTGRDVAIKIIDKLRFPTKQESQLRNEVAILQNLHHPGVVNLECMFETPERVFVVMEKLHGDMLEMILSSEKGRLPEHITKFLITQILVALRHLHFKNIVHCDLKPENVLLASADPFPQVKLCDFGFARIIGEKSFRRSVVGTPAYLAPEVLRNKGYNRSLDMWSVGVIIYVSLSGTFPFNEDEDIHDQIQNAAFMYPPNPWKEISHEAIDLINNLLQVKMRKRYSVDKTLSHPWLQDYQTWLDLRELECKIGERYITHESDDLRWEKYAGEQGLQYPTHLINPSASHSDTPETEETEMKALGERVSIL
L929 necroptosis: inhibitors of zVAD-triggered necroptosis, primary screen, L929 cells | L929 zVAD necroptosis rescue, ATP luminescence, 24 h; with zVAD 60 µM | viability rescue, % at 10 µM | actives 0.38% (n = 220,000) | AID 1377, 2008;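 active = activation, scaled between plate controls, above about 75%, limit read from the data; inactive = activation under that limit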
PERK inh: block of dimerizer-induced PERK translation repression, primary screen, PERK inhibitor project, CHO PERK-DD cells, SEAP luminescence, HTS. Eukaryotic translation initiation factor 2-alpha kinase 3 (Homo sapiens), Q9NZJ5. CHO PERK-DD fusion, SEAP luminescence translation reporter. inhibition, % at 5.6 µM. actives 0.17% (n = 220,000). AID 1416, 2008;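 active = inhibition above the mean inhibition of all tested compounds plus 3 SD, set separately per screening campaign, cut at about 2.9% in these data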;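 note: PERK kinase domain activated by AP20187 dimerizer at 100 nM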
WT yeast gro inh: growth inhibition of WT strain, primary screen, mitochondrial fusion inhibitor project, WT and mutant strains, chemical genetic; mitochondrial fusion phenotypic screen; inhibition, % at 10 µM; actives 2.1% (n = 190,000); AID 1362, 2008; in the data active = inhibition above about 58%; tested in S. cerevisiae
Hits are given with their value; i = inactive; nt = no result shown. Hits are enriched below; roughly 2.4% of the tested compounds scored in any of these assays.

SMILES	TNF death inh	Redox H2O2 prof	PKD1 kinase inh	L929 necroptosis	PERK inh	WT yeast gro inh
CC(C)C(=O)NCCc1nc2ccccc2n1CCCOc1ccc(Cl)cc1	i	i	i	i	i	70
COc1ccc(NCc2nc3ccccc3n2CCOc2ccc(C)cc2)cc1	i	i	i	i	i	71
COC(=O)C1=C(O)/C(=C\c2ccc(CNC(=O)C(=O)Nc3ccc(C)cc3)o2)N=C1C	i	i	i	i	i	76
O=C(CC(=O)c1cc(Cl)ccc1O)c1ccccc1	i	i	i	i	i	i
Cc1cc2c(ncn2Cc2ccccc2)c(N)c1C	i	i	i	i	i	i
Cc1nc(N(C)Cc2ccccc2)c2nnn(Cc3ccccc3)c2n1	i	i	i	i	i	80
CCOc1cc(NC(=S)NCCc2ccccc2)c(OCC)cc1NC(C)=O	i	i	i	i	i	i
S=C(NCC1CCCCC1)Nc1ccc(Oc2ccccc2)cc1	i	nt	i	i	i	77
CC(=O)c1ccc(NC(=O)N2C3CCC2CC(O)(c2cccnc2)C3)cc1 (stereo not drawn)	i	i	i	i	i	i
CCCCCC(C)NC(=O)c1ccoc1C (stereo not drawn)	i	i	i	i	i	78
Nc1nc(CSc2ccc(Cl)cc2)nc(N2CCCCC2)n1	i	i	i	i	i	74.5
CCCOC(=O)CCCN1C(=O)/C(=C2\SC(=S)N(CCCC(=O)OCCC)C2=O)SC1=S	i	nt	nt	i	3.4	nt
Clc1nc(Cl)nc(-c2cn(-c3ccccc3)c3ccccc23)n1	i	nt	nt	i	i	nt
Cc1ccc(-n2c(C)cc(C(=O)COc3c(CO)cc(F)cc3CO)c2C)cc1C	i	i	i	i	i	i
N=c1c2c(n(Cc3ccc([N+](=O)[O-])cc3)c3c1CCC3)CCCC2	i	i	i	i	i	67
Cc1ccc2nc(-c3ccccc3)c(CN3CCN(c4ccccc4F)CC3)n2c1	i	i	i	i	i	82.6
COc1cccc(Nc2nc(-c3sc(NC(=O)c4ccccc4)nc3C)cs2)c1	i	i	i	i	i	66.5
N=c1c2c(n(Cc3ccc(Cl)c(Cl)c3)c3c1CCC3)CCCC2	i	i	i	i	i	72
C=C(C)C1CC=C(C)/C(=N/NC(=O)COc2ccccc2Cl)C1 (stereo not drawn)	i	i	i	i	i	58
COc1cccc(-c2nc(-c3ccc(NC(=O)c4ccncc4)cc3)no2)c1	i	i	i	i	i	i
CC1CCN(c2ccccc2NC(=O)c2ccc(F)cc2)CC1	i	i	i	i	i	72.4
N/N=C(/Cc1nc2ccccc2[nH]1)c1ccc([N+](=O)[O-])cc1	i	i	i	i	i	90
Cc1cccc(OCCn2c(NC(=O)c3ccco3)nc3ccccc32)c1	i	i	i	i	i	73
Cc1cccc2c1N(CCCOc1ccc(C(C)(C)C)cc1)C(=O)C2=O	i	i	i	i	i	97
COC(=O)c1sccc1NC(=S)N1CCN(c2cc(C)ccc2C)CC1	i	i	i	i	i	77
SMILES	TNF death inh	Redox H2O2 prof	PKD1 kinase inh	L929 necroptosis	PERK inh	WT yeast gro inh
CCOC(=O)c1sc(=NC(=O)c2ccccc2)n(C)c1C	i	i	i	i	i	i
CN(Cc1cccs1)c1nc(-c2cccnc2)nc2ccccc12	i	i	i	i	i	64
O=c1c([N+](=O)[O-])cc(C(F)(F)F)cn1Cc1c(Cl)cccc1Cl	i	i	i	i	3.3	i
COc1cc2c(cc1NC(=O)Nc1ccc(C)cc1)oc1ccccc12	i	i	i	i	i	96
CCc1ccc(C(C(=O)NCc2ccc(OC)cc2)N(CCOC)C(=O)Cc2cccs2)cc1 (stereo not drawn)	i	i	i	i	i	i
CCOC(=O)c1ccccc1NC(=O)CN(c1ccc(OCC)cc1)S(C)(=O)=O	i	i	i	i	i	i
CC(=O)c1nnn(-c2c(F)cccc2F)c1C	i	nt	nt	i	3.1	nt
CC(CNC(=O)c1cccs1)c1ccc([N+](=O)[O-])cc1 (stereo not drawn)	i	i	i	i	i	i
COCCN(C(=O)Cc1cccs1)C(C(=O)NCc1ccc(OC)cc1)c1ccc(C(C)C)cc1 (stereo not drawn)	i	i	i	i	i	61
O=C(CN1/C(=C(/O)c2ccccc2)C(=O)c2ccccc2S1(=O)=O)c1ccccc1	i	i	i	i	i	64.2
O=C(CNCc1ccccc1Cl)Nc1ccccc1N1CCCCC1	i	i	i	i	i	80
O=C(Nc1ccccc1Oc1ccccc1)C1CCCC1	i	i	i	nt	i	i
Cc1cc(C)nc(Nc2n[nH]c(-c3ccc(C(C)(C)C)cc3)n2)n1	i	i	i	i	i	i
c1ccc(CN(Cc2ccccc2)c2ncnc3c2nnn3Cc2ccccc2)cc1	i	nt	nt	i	i	nt
Cc1cc(C)cc(NC(=S)NCc2ccc3[nH]c4c(c3c2)CCCC4)c1	i	i	i	nt	i	72
O=C(NCc1ccccn1)C(=O)Nc1cccc2ccccc12	i	i	i	i	i	i
Cc1c(O)nc2sc3ccccc3n2c1=O	i	nt	nt	i	4.4	nt
CC1Cc2ccccc2N1C(=O)c1nn(C)cc1Br (stereo not drawn)	i	i	i	i	i	i
O=C(Nc1nnc(-c2ccco2)o1)c1ccc(Cl)cc1	i	i	i	i	i	65
O=C(Nc1cccc(NC(=O)c2cccs2)c1)c1ccc2c(c1)OCCO2	i	i	i	i	i	i
Cn1c(=O)c2c(SCC(=O)Nc3nccs3)nc(C3CC3)nc2n(C)c1=O	i	nt	nt	i	i	nt
C=CCn1c(COc2cccc(C)c2)nnc1SCn1nnc2ccccc2c1=O	i	i	i	i	i	i
COc1ccc([N+](=O)[O-])cc1NC(=O)CCSCCc1ccccn1	i	i	i	i	i	i
Cc1cccc(-n2c(O)c(C=Nc3ccc(O)cc3)c3ccccc3c2=O)n1	i	i	i	nt	i	i
COC(=O)c1ccc(S(=O)(=O)N2Cc3ccccc3C2)cc1	i	i	i	i	i	i
SMILES	TNF death inh	Redox H2O2 prof	PKD1 kinase inh	L929 necroptosis	PERK inh	WT yeast gro inh
Cc1cc(C)nc(NC(=O)/C=C/c2ccccc2Cl)c1	i	i	i	i	i	63.8
c1ccc(NCc2nc3ccccc3n2CCOc2ccccc2)cc1	i	i	i	i	i	77
O=C(Cn1cc([N+](=O)[O-])nc1[N+](=O)[O-])N1CCN(c2ccccc2)CC1	i	i	i	i	i	i
S=C1NCCc2ccccc2C1c1ccccc1Cl (stereo not drawn)	i	i	i	i	i	62
COc1ccc(CN2C(=O)/C(=C/c3ccc(-c4ccc(Cl)c(C(=O)O)c4)o3)SC2=S)cc1	i	i	i	i	i	i
CC(C)(C)c1ccc(/C=N/NC(=S)NCc2ccccc2)cc1	i	i	i	i	i	i
